Screening results from PubChem BioAssay.
Compounds with a hit are over-represented: about 11% of the library has one in this group of screens.
BAZ2B inh – qHTS Assay for Inhibitors of BAZ2B; Bromodomain adjacent to zinc finger domain protein 2B (Homo sapiens), Q9UIF8; AlphaScreen BAZ2B-H3K14Ac peptide displacement; Potency, µM (highest dose often 114 µM), for inactives: at the top dose activity change, negative = inhibition, usual class: inhibitors; 360,000 tested, 4.4% active; AID 504333, 2011; also: potency is read from the fitted curve at half-maximal effect; % is scaled to controls: 0 for no effect and ±100 for the full control effect; nearly all actives have a fitted effect of over 60% in size
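Complex of BAZ2B and biotin-H3K14Ac (50 nM apiece) forms over 30 min at RT, then faces library compounds up to 110 uM for another 30 min; AlphaScreen beads added, 20 min dark incubation, luminescence read.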
G9a inh – qHTS Assay for Inhibitors of Histone Lysine Methyltransferase G9a; Potency, µM (titrated, usually from 102 µM), inactives show top-dose activity, negative = inhibition, usual class: inhibitors; G9a H3K9 monomethylation, AlphaScreen, 2 h; Histone-lysine N-methyltransferase EHMT2 (Homo sapiens), Q96KQ7; 350,000 tested, 8.8% active; AID 504332, 2011; also: potency is read from the fitted curve at half-maximal effect; % is scaled to controls: 0 for no effect and ±100 for the full control effect; nearly all actives have a fitted effect of over 75% in size
Target sequence (Q96KQ7 913-1193 limits assumed): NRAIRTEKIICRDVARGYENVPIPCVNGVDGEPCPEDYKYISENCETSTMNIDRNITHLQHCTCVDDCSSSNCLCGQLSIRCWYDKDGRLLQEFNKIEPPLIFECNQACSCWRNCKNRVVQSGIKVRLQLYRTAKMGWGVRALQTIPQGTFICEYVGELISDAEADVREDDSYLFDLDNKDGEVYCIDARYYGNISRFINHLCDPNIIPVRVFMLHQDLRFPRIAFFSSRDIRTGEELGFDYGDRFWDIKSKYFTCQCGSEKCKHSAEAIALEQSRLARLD
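AlphaScreen detection with an anti-monomethyl H3K9 antibody quantified product after a 2 h room-temperature reaction containing 500 nM biotinylated H3K9 peptide, 20 µM SAM and 20 nM enzyme, which had been preincubated 15 min with compound.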
JMJD2A Tudor – qHTS Assay for Inhibitors of JMJD2A-Tudor Domain | AlphaScreen JMJD2A-Tudor / H3K4me3 peptide binding | Potency, µM (titrated, usually from 114 µM), for the others: at the top dose activity change, negative = inhibition, hits mostly inhibitors | Lysine-specific demethylase 4A (Homo sapiens), O75164 | 390,000 tested, 4.4% active; also: potency is read from the fitted curve at half-maximal effect; % is scaled to controls: 0 for no effect and ±100 for the full control effect; nearly all actives have a fitted effect of over 50% in size
L3MBTL1 inh – qHTS Assay for the Inhibitors of L3MBTL1 | Lethal(3)malignant brain tumor-like protein 1 (Homo sapiens), Q9Y468 | AlphaScreen L3MBTL1–H3K9me1 peptide binding | Potency, µM (series often up to 57.1 µM), without a hit: at the top dose activity, negative = inhibition, hits mostly inhibitors | 230,000 tested, 0.66% active | AID 485360, 2010; also: potency is read from the fitted curve at half-maximal effect; % is scaled to controls: 0 for no effect and ±100 for the full control effect; nearly all actives have a fitted effect of over 60% in size
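Read-out is AlphaScreen signal from streptavidin donor and nickel chelate acceptor beads (10 ug/mL final each) bridging L3MBTL1 (50 nM) and biotinylated K9-monomethylated H3(1-15) peptide (75 nM), after 30 min compound exposure at room temperature.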
HP1b binding inh – HTS for Inhibitors of HP1-beta Chromodomain Interactions with Methylated Histone Tails | Chromobox protein homolog 1 (Homo sapiens), P83916 | AlphaScreen HP1-beta / biotin-H3K9me3 peptide binding | Potency, µM (doses to about 114 µM), without a hit: top-dose activity change, negative = inhibition, usual class: inhibitors | 390,000 tested, 0.56% active; also: potency is read from the fitted curve at half-maximal effect; nearly all actives have a fitted effect of over 70% in size
Target sequence (P83916 whole entry, looked up): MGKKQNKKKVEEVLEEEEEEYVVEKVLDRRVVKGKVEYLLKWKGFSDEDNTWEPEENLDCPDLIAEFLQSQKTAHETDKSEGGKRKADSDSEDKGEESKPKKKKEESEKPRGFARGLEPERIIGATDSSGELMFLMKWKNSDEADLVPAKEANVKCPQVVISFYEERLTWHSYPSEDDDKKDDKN
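Compound inhibition of the preformed complex between 50 nM HP1-beta and 50 nM biotinylated H3K9me3 peptide was read by AlphaScreen. Buffer was PBS pH 7.4 with 0.01% Tween-20. Incubations ran 30 min at room temperature, with 10 ug/mL donor/acceptor beads.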
PI5P4Ka inh – qHTS for Inhibitors of phosphatidylinositol 5-phosphate 4-kinase (PI5P4K); max response, %; Phosphatidylinositol 5-phosphate 4-kinase type-2 alpha (Homo sapiens), P48426; 330,000 tested, 1.2% active; PI5P4Kalpha enzyme, ADP-Glo luminescence, 60 min; stronger effect = lower value; active = max response of -50% or lower; inconclusive = between -30% and -50%; inactive = -30% or higher; also: value at the top dose of about 77 µM; % is scaled to controls: 0 for no effect and ±100 for the full control effect
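ADP-Glo luminescence end-point read after a 60 min room-temperature kinase reaction of PI5P4Kalpha plus substrate, initiated with ATP at 5 microM final. Buffer: 0.038 M HEPES pH 7.4, EGTA, 0.1% CHAPS, 5% DMSO.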
* marks the source's active call; other numbers are inactive results; u = inconclusive; x = not tested or not shown; ! = repeats disagree; [ ] = remark or other dose. Unless noted, calls follow the shape of the dose curve; as a rule, active = well fitted inhibition curve with a large enough effect; inconclusive = small, poorly fitted or top-dose-only effect; inactive = no such curve, though single readings can be large or run the other way.

SMILES	BAZ2B inh	G9a inh	JMJD2A Tudor	L3MBTL1 inh	HP1b binding inh	PI5P4Ka inh
CCC1(c2ccc(F)cc2)NC(=O)N(CC(=O)Nc2ccc(N3CCCCC3)cc2)C1=O (stereo unspecified)	44.7µM*	-5.8%[0.501 µM]	44.7µM*	-17.8%	-47.8%	-5.1
CCOc1ccccc1N1CCN(S(=O)(=O)c2ccc3c4c(cccc24)C(=O)N3)CC1	50.1µM*	u	56.2µM*	x	-16.2%	u
Cc1ccc(S(=O)(=O)N(C)S(=O)(=O)c2ccc(C#N)cc2)cc1	-1.9%	44.7µM*	x	x	x	x
CCC/C(=N\NC(=O)c1ccc(OC)c(OC)c1)c1ccccc1	x	79.4µM*	7.5%	4.3%	44.8%	4.0
COc1ccc(N2CCN(C(=O)c3cc(S(=O)(=O)N4CCCCCC4)ccc3OC)CC2)cc1	u	50.1µM*	u	-12.0%	u	11.0
O=C(NCc1ccccc1)c1c2c(nc3ccccc13)C(=O)N(C1CCCCC1)C2	-14.7%	-1.1%[59 µM]	-17.0%	x	22.1%	x
CCn1cc(C(=O)OCC(=O)Nc2cc(OC)cc(OC)c2)c(=O)c2ccc(C)nc21	0.9%	10.2%[59 µM]	8.5%	x	30.2%	x
CSc1ccccc1NC(=O)CN(C)C(C)C(=O)NCc1ccc2c(c1)OCO2 (stereo unspecified)	x	x	5.01µM*	-3.8%	u	-2.0
Cc1ccccc1NC(=O)CC1SC(=NC2CCCCC2)NC1=O (stereo unspecified)	9.7%	-26.7%[59 µM]	-8.6%	x	53.2%	8.5
CCOC(=O)c1cc(-c2ccc(OC)cc2)n(CCC(=O)NC2CCN(Cc3ccccc3)CC2)c1C	39.8µM*	u	u	-1.3%	-32.9%	-6.5
CCOc1ccc(-c2c(=O)n(OCC)c3ccccc3[n+]2[O-])cc1	7.6%	5.6%	-1.0%	x	66.9%	6.4
Cc1cc([N+](=O)[O-])cc([N+](=O)[O-])c1NCC(C)C	12.6µM*	15.8µM*	44.7µM*	u	39.8µM*	3.0
Cc1nc(NC(=O)c2ccccc2)sc1-c1csc(Nc2cccc(F)c2)n1	u	44.7µM*	x	-1.4%	x	x
CC1NC(=O)NC1CCCCCC(=O)Nc1ccc(F)cc1 (stereo unspecified)	-1.4%	u	0.316µM*	x	u	2.4
COc1ccc(CCN2C(=O)CC(N3CCOCC3)C2=O)cc1OC (stereo unspecified)	10.5%	9.8%[59 µM]	-6.7%	-0.5%	21.0%	4.6
CCOc1ccc(C2c3c(oc4ccc(C)cc4c3=O)C(=O)N2c2nc(C)c(C)s2)cc1OC (stereo unspecified)	2.5%	1.7%[59 µM]	-16.5%	x	12.1%	x
Cc1ccc(C)c(Cn2c(=O)n(CCCC(=O)NCCc3ccc(Cl)cc3)c(=O)c3ccccc32)c1	0.9%	-2.1%[59 µM]	1.0%	x	33.4%	x
C=Cc1ccc(Cn2nc(-c3ccc(C)c(S(=O)(=O)N(CC)CC)c3)ccc2=O)cc1	5.5%	6.9%[59 µM]	-10.9%	x	43.1%	x
CCOc1ccc(S(=O)(=O)NCCCl)cc1	-7.2%	x	-10.0%	11.3%	25.0%	-7.1
Cc1ccc(-n2ncc3c(N4CCN(CCO)CC4)ncnc32)cc1Cl	-1.6%	-43.6%[59 µM]	-12.8%	x	37.0%	x
S=c1[nH]c2ccc(Cl)cc2s1	-22.3%	1.12µM*	u	-4.3%	-5.8%	-75.1*
O=C1Nc2cc(C(=O)NCCN3CCCCCC3)ccc2S/C1=C\c1ccccc1	u	44.7µM*	u	x	-12.8%	-11.3
CCOc1ccc(CC(=O)NCCc2csc(-c3ccc(C(F)(F)F)cc3)n2)cc1	-8.1%	-2.2%[59 µM]	-8.4%	x	8.1%[57 µM]	x
O=C(c1ccco1)C(O)c1ccco1 (stereo unspecified)	-12.8%	50.1µM*	-9.9%	x	22.0%	7.9
Cc1ccc(C(=O)N[C@H](C(=O)OCc2nnc(-c3ccccc3)o2)C(C)C)cc1	-4.4%	x	-16.6%	7.7%	31.5%	-0.7
SMILES	BAZ2B inh	G9a inh	JMJD2A Tudor	L3MBTL1 inh	HP1b binding inh	PI5P4Ka inh
O=C(CN1CCN(c2ccc(O)cc2)CC1)N(C1CC1)C1CCS(=O)(=O)C1 (stereo unspecified)	5.6%	9.4%[2.33 µM]	79.4µM*	7.2%	u	-5.9
O=C(CNCCc1ccc(Cl)cc1Cl)NCc1ccco1	-29.7%	u	-26.8%	-11.8%	-3.6%	4.2
Cn1c(Cc2ccccc2)nnc1SCC(=O)NC1CC1	7.9%	9.5%	-10.7%	x	18.1%	-5.4
CCN1CCN(c2ncc3c(n2)CCN(Cc2ccc(Br)s2)C3)CC1	-29.7%	2.7%[12.7 µM]	-21.9%	x	38.4%	x
CCOc1ccc(NC(=O)c2cc(SC)ccc2Cl)cc1	8.0%	10.8%[59 µM]	-4.2%	-3.9%	22.0%	-4.8
COc1cccc(C2C(C#N)=C(NC(=O)NCc3ccccc3)Oc3ccc4ccccc4c32)c1 (stereo unspecified)	x	x	-10.3%	x	x	x
COC(=O)c1ccccc1NC1=C/C(=N\S(=O)(=O)c2cccs2)c2ccccc2C1=O	1.41µM*	1.78µM*	3.98µM*	x	7.08µM*	u
O=C(COc1cc(Cl)c(Cl)cc1Cl)Nc1cccc(O)c1	-6.3%	19.4%	-7.7%	x	49.0%	5.6
COc1cc(OC)c2c(-c3ccccc3)cc(=O)oc2c1C(CC(=O)N1CCN(c2ccccc2)CC1)c1ccc2c(c1)OCO2 (stereo unspecified)	u	-49.4%[59 µM]	x	x	x	x
COc1cc(N/N=C(\C)c2ccc(O)c(C)c2)nc(-c2ccccc2)n1	-28.1%	u	u	-15.1%	u	18.4
Cc1ccccc1-c1nc(SCc2cccnc2)c2c(=O)n(C)c(=O)n(C)c2n1	-14.3%	56.2µM*	-10.7%	1.4%	5.7%	0.8
O=C(O)COCC(=O)N1CCN(C2c3ccccc3-c3ccccc32)CC1	-9.5%	-22.7%	-6.3%	-1.4%	-4.5%	2.0
CC(=O)Nc1nnc2n1CCS2	-4.3%	14.1µM*	22.4µM*	x	-7.7%[57 µM]	x
COC(c1ccccc1)c1nc2ccccc2[nH]c1=O (stereo unspecified)	10.1%	-9.4%[2.33 µM]	-5.8%	x	16.7%	5.1
CCOC(=O)c1cccc(NC(=O)NC2COc3ccccc3C2)c1 (stereo unspecified)	6.7%	6.7%[59 µM]	-4.5%	x	25.8%[57 µM]	x
COc1cccc(OC)c1OCCCOc1ccc(C)cc1Br	86.8%	31.1%[59 µM]	40.5%	51.5%	120.6%	5.8
